± gives the standard deviation of the averaged measurements.

Results on 40 compounds are retold here after the supplement of paper PMC9446081.

The assay deals with MurC (UniProt C4ZRI6). Briefly: relative enzymatic activity vs untreated control (fraction); higher = less inhibition. The following applies: 100 µM; incubation time: 2 h at 37 C. On the procedure: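 In vitro enzymatic inhibition assays (ProFoldin kits) for 12 purified essential E. coli enzymes or complexes, each treated with 218 active antibacterial compounds at 100 µM for 2 h at 37°C. Read-outs were fluorescence or absorbance (phosphate detection, dye binding), converted to activity via standard curves and expressed relative to untreated DMSO controls.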
Sequence of MurC (C4ZRI6 whole entry, looked up): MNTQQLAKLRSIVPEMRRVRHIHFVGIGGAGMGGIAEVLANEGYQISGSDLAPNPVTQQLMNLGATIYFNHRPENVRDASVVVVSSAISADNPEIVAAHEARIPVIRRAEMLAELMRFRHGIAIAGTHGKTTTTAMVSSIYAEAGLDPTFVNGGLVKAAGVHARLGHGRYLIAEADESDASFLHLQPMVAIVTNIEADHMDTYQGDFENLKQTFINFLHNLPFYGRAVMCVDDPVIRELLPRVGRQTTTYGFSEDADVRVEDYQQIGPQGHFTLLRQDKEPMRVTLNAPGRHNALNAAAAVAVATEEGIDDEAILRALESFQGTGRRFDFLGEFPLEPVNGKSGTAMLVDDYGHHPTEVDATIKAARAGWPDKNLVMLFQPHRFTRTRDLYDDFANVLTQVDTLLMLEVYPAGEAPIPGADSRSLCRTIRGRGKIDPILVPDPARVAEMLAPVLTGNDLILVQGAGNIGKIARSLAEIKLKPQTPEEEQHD
Compound `COC1(NC(=O)Cc2cccs2)C(=O)N2C(C(=O)[O-])=C(COC(N)=O)CSC21.[Na+]` (stereo not given) gave a relative enzymatic activity of 1.15 ± 0.057.
Turning to `CCN1CCN(C(=O)NC(C(=O)NC2C(=O)N3C2SC(C)(C)C3C(=O)[O-])c2ccccc2)C(=O)C1=O.[Na+]` (stereo not given), the relative enzymatic activity turned out to be 0.951 ± 0.086.
The figure for `CN(C)c1cc(CNCC(C)(C)C)c(O)c2c1C[C@H]1C[C@H]3[C@H](N(C)C)C(=O)[C@H](C(N)=O)C(=O)[C@@]3(O)C(=O)[C@@H]1C2=O` is 1.13 ± 0.062; for `N[C@H]1CCN(c2nc3c(cc2F)c(=O)c(C(=O)O)cn3-c2ccc(F)cc2F)C1` it is 0.934 ± 0.034; for `Cn1cc(-c2[nH]c3cc(NC(=O)[C@H](N)C4CCCCC4)cc4c3c2C=NNC4=O)cn1` it is 0.943 ± 0.039.
Next, `CN(C)[C@@H]1C(=O)[C@@H](C(N)=O)C(=O)[C@@]2(O)C(=O)[C@@H]3C(=O)c4c(O)c(NC(=O)CN5CCCC5)cc(F)c4C[C@H]3C[C@@H]12`: 1.01 ± 0.063; `CO[C@@H]1[C@@H](OC(=O)c2ccc(C)[nH]2)[C@@H](O)[C@@H](Oc2ccc3c(c2C)OC(=O)[C@H](NC(=O)c2[nH]cc(CC(=O)Nc4cc5ccc(O[C@@H]6OC(C)(C)[C@H](OC)[C@@H](OC(=O)c7ccc(C)[nH]7)[C@H]6O)c(C)c5oc4=O)c2C)C3)CC1(C)C`: 2.26 ± 0.28.
The figure for `NC[C@H]1O[C@H](O[C@H]2[C@H](O)[C@@H](O[C@H]3O[C@H](CO)[C@@H](O)[C@H](N)[C@H]3O)[C@H](N)C[C@@H]2N)[C@H](N)C[C@@H]1O` is 0.918 ± 0.078; for `C[C@H]1c2cccc(O)c2C(=O)C2=C(O)[C@]3(O)C(=O)[C@@H](C(N)=O)C(=O)[C@@H](N(C)C)[C@@H]3[C@@H](O)[C@@H]21` it is 0.97 ± 0.064; for `CC[C@H]1OC(=O)[C@H](C)[C@@H](O[C@H]2C[C@@](C)(OC)[C@@H](O)[C@H](C)O2)[C@H](C)[C@@H](O[C@@H]2O[C@H](C)C[C@H](N(C)C)[C@H]2O)[C@](C)(OC)C[C@@H](C)C(=O)[C@H](C)[C@@H](O)[C@]1(C)O` it is 1.01 ± 0.14.
In turn, `CN1CCN(c2c(F)cc3c(=O)c(C(=O)O)cn4c3c2OCN4C)CC1` yielded a relative enzymatic activity of 0.954 ± 0.1.
Next, `O=C([O-])C1=C(CSc2nnnn2CS(=O)(=O)[O-])CSC2C(NC(=O)C(O)c3ccccc3)C(=O)N12.[Na+].[Na+]` (stereo not given): 1.25 ± 0.052; `CC1CN(c2c(F)c(N)c3c(=O)c(C(=O)O)cn(C4CC4)c3c2F)CC(C)N1` (stereo not given): 0.989 ± 0.12.
The figure for `CC[C@@H]1OC(=O)[C@H](C)[C@@H](O[C@H]2C[C@@](C)(OC)[C@@H](O)[C@H](C)O2)[C@H](C)[C@@H](O[C@@H]2O[C@H](C)C[C@H](N(C)C)[C@H]2O)[C@](C)(O)C[C@@H](C)/C(=N\OCOCCOC)[C@H](C)[C@@H](O)[C@]1(C)O` is 0.962 ± 0.064; for `O=c1[nH]c(=O)n([C@@H]2C[C@@H](O)[C@@H](CO)O2)cc1F` it is 1.02 ± 0.035.
The figure for `O=C1C=CC(=O)N1` is 0.992 ± 0.03; for `NCCCC[C@H](NC(=O)[C@@H](NC(=O)[C@H](Cc1c[nH]c2ccccc12)NC(=O)[C@H](CCCCN)NC(=O)[C@H](CCCCN)NC(=O)[C@H](Cc1c[nH]c2ccccc12)NC(=O)[C@H](Cc1c[nH]c2ccccc12)NC(=O)[C@H](CCCCN)NC(=O)[C@@H](N)CCCCN)C(c1ccccc1)c1ccccc1)C(N)=O` it is 0.995 ± 0.015; for `CC[C@H]1OC(=O)[C@H](C)[C@@H](O[C@H]2C[C@@](C)(OC)[C@@H](O)[C@H](C)O2)[C@H](C)[C@@H](O[C@@H]2O[C@H](C)C[C@H](N(C)C)[C@H]2O)[C@](C)(O)C[C@@H](C)C(=O)[C@H](C)[C@@H](O)[C@]1(C)O` it is 0.959 ± 0.064.
For `CC[C@H](C)C[C@H](C)CCCCCCCCC(=O)N[C@H]1C[C@@H](O)[C@@H](NCCN)NC(=O)[C@@H]2[C@@H](O)CCN2C(=O)[C@H]([C@H](O)CCN)NC(=O)[C@H]([C@H](O)[C@@H](O)c2ccc(O)cc2)NC(=O)[C@@H]2C[C@@H](O)CN2C(=O)[C@H]([C@@H](C)O)NC1=O`, the relative enzymatic activity amounted to 0.94 ± 0.061.
`CNC1C(O)C(NC)C2OC3(O)C(=O)CC(C)OC3OC2C1O.Cl.Cl` (stereo not given): the relative enzymatic activity turned out to be 0.914 ± 0.024.
Next, `NC(=O)NN=Cc1ccc([N+](=O)[O-])o1`: 1.05 ± 0.014.
The figure for `Oc1ccc(Cl)c2cccnc12` is 1.16 ± 0.16; for `CC(N)O.Cc1cc(CC(C)CC(C)(C)C)n(O)c(=O)c1` (stereo not given) it is 1.11 ± 0.024; for `NCC[C@H](O)C(=O)N[C@@H]1C[C@H](N)[C@@H](O[C@H]2O[C@H](CN)[C@@H](O)[C@H](O)[C@H]2O)[C@H](O)[C@H]1O[C@H]1O[C@H](CO)[C@@H](O)[C@H](N)[C@H]1O` it is 1.05 ± 0.11.
The figure for `O=C(O)c1cn(C2CC2)c2cc(N3CCC(O)(COc4ccc(N5C[C@H](CO)OC5=O)cc4F)CC3)c(F)cc2c1=O` is 1.38 ± 0.025.
Compound `CN(C)c1ccc(O)c2c1CC1CC3C(N(C)C)C(O)=C(C(N)=O)C(=O)C3(O)C(O)=C1C2=O.Cl` (stereo not given) had a relative enzymatic activity of 1.05 ± 0.025.
Turning to `CC1(C)S[C@@H]2[C@H](NC(=O)[C@H](N)c3ccccc3)C(=O)N2[C@H]1C(=O)OCOC(=O)[C@@H]1N2C(=O)C[C@H]2S(=O)(=O)C1(C)C`, the relative enzymatic activity was found to be 1.08 ± 0.1.
Next, `CN(C)c1ccc(O)c2c1C[C@@H]1C[C@@H]3[C@@H](N(C)C)C(=O)C(C(N)=O)=C(O)[C@]3(O)C(=O)[C@H]1C2=O`: 1.17 ± 0.024; `CC1CN(c2c(F)c(F)c3c(=O)c(C(=O)O)cn(C4CC4)c3c2F)CC(C)N1` (stereo not given): 0.891 ± 0.082.
Next, `C[C@H]1COc2c(C3(N)CC3)c(F)cc3c(=O)c(C(=O)O)cn1c23`: 1.01 ± 0.03; `CC(C)(C)CC(C)(C)c1ccc(OCCOCC[N+](C)(C)Cc2ccccc2)cc1.[Cl-]`: 0.398 ± 0.28.
Next, `O=C(O)c1cn(C2CC2)c2cc(N3CCNCC3)c(F)cc2c1=O`: 1.03 ± 0.014.
For the compound `CCn1nc(C(=O)O)c(=O)c2cc3c(cc21)OCO3`, the relative enzymatic activity came to 1.01 ± 0.11.
Next, `CN(C)CCC=C1c2ccccc2COc2ccc(CC(=O)O)cc21.Cl`: 0.905 ± 0.018.
Next, `CCCCCCCCCCCCC[N+](C)(C)Cc1ccccc1`: 0.106 ± 0.027; `COC(=O)N/N=C/c1ccc([N+](=O)[O-])o1`: 1.01 ± 0.15.
Take `C/C(=C\C(=O)OCCCCCCCCC(=O)O)C[C@@H]1OC[C@H](C[C@@H]2O[C@H]2[C@@H](C)[C@H](C)O)[C@@H](O)[C@H]1O`: the relative enzymatic activity came out at 0.891 ± 0.065.
Take `Cn1nnnc1SCC1=C(C(=O)[O-])N2C(=O)C(NC(=O)C(O)c3ccccc3)C2SC1.[Na+]` (stereo not given): the relative enzymatic activity was determined as 1.091 ± 0.0095.
`CON=C(C(=O)NC1C(=O)N2C(C(=O)[O-])=C(COC(C)=O)CSC12)c1csc(N)n1.[Na+]` (stereo not given) returned a relative enzymatic activity of 0.961 ± 0.082.
The figure for `CN[C@H]1CN(c2ccc3c(=O)c(C(=O)O)cn(-c4nccs4)c3n2)C[C@@H]1OC` is 1.035 ± 0.0069.
